# Assay outcomes from PubChem BioAssay.
# EBV LMP1 NFkB – EBV LMP1-driven NF-kappaB luciferase reporter inhibitors, primary screen, cell-based, luminescence, single point; 350,000 tested, 0.69% active; AID 504558, 2011; inhibition, % at 12.5 µM; LMP1-induced NF-kappaB luciferase reporter cells; in the data active means inhibition above about 41%; inconclusive means no clear call, values can overlap the other calls;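 further: 0% = neutral control wells and 100% = reference inhibitor control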
# PAX8 inh HTS – inhibitors of PAX8-driven TPO luciferase reporter, primary screen, RMG-I cells, single concentration. inhibition, % at 12.6 µM. 360,000 tested, 1.2% active. SteadyGlo, 24 h;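 active means mean replicate inhibition at least 60% with every replicate also reaching 60%; inconclusive means only one of the two criteria is met; inactive means mean below 60% and not all replicates reaching 60%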;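 further: luciferase light reporting Pax8 driven TPO promoter activity; plate controls were median of neutral control wells for no effect and mitoxantrone controls for full effect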
# EWS-Fli inh – EWS/Fli-driven NR0B1 reporter inhibitors, primary screen, A673 cells, NR0B1 luciferase, luminescence, MLPCN library; 350,000 tested, 0.67% active; viability-normalised; inhibition, % at 12.6 µM; AID 651661, 2012;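 active means mean inhibition of at least 50% after viability correction, with every replicate also passing that limit; inconclusive means mean reaches 50% but only one of two replicates passes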;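 further: firefly luciferase signal divided by Alamar Blue viability fluorescence both relative to DMSO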
# LGR2 inh – inhibitors of bursicon-induced LGR2 CRE-luciferase signal, primary screen, cell-based, HEK293, CRE-luciferase reporter, bursicon stimulation | 380,000 tested, 0.35% active | bursicon-stimulated, 4 h | inhibition, % at 9.99 µM;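 active means drop in luminescence signal, shown as inhibition above about 50% in the replicate tests, limit read from the data, passing the limit was not always enough; inconclusive means probably only some replicates passing the limit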;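 further: agonist challenge used bursicon conditioned medium at about half maximal strength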
# TWEAK-Fn14 inh – inhibitors of TWEAK-Fn14 signaling, primary screen, luciferase reporter cells, uHTS | TWEAK-stimulated Fn14 reporter cells, luciferase luminescence, 8 h | inhibition, % at 10 µM | 360,000 tested, 2% active; in the data active means inhibition above about 50%
# TROY signal inh – inhibitors of TROY-driven NF-kB signaling, primary screen, Q293 LMP1-TROYcd cells, NF-kB luciferase, uHTS. Q293 LMP1-TROYcd NF-kB luciferase reporter, 4 h. inhibition, % at 10 µM. 360,000 tested, 0.98% active;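 active means compounds whose plate-normalised and pattern-corrected inhibition of the luciferase reporter signal at the single screening dose is 50% or more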
# Numbers without * were called inactive; ? = inconclusive; . = no result given. The list is not random: actives were taken first. Their share in the collection is about 3.1%.
SMILES,EBV LMP1 NFkB,PAX8 inh HTS,EWS-Fli inh,LGR2 inh,TWEAK-Fn14 inh,TROY signal inh
Cc1ccc(S(=O)(=O)N[C@H]2CC[C@@H](CCn3cc(C4CCCC4)nn3)O[C@H]2CO)cc1,.,.,-3,-3,.,.
O=C(NNC(=O)c1ccc2ccccc2c1)c1cccc(F)c1,7,-46,-14,-32,1,-43
c1ccc(C2=Nn3c(nnc3-c3cccs3)SC2)cc1,0,-7,4,-4,-1,-20
CN1CN=C(NS(=O)(=O)c2ccc([N+](=O)[O-])cc2)NC1,2,7,.,2,55*,2
CCCCCSc1nc2c(c(=O)[nH]c(=O)n2C)n1CC,82*,-14,18,9,-7,-2
C[C@H](CO)N1C[C@H](C)[C@@H](CN(C)S(=O)(=O)c2ccccc2)Oc2ccc(NC(=O)Nc3ccc(C(F)(F)F)cc3)cc2C1=O,-6,18,-28,9,61*,36
O=C(Nc1ccc(N2CCN(C(=O)c3ccccc3)CC2)c(Cl)c1)c1ccco1,22,.,.,.,6,35
Fc1ccc2[nH]c3c(N4CCc5ccccc5C4)ncnc3c2c1,.,9,13,16,58*,18
COc1ccc(C(=O)Nc2ccc3[nH]c(-c4cccc(OC)c4)cc(=O)c3c2)cc1,8,39,57*,-1,-64,12
Cc1cc(C)n(CCC(=O)N/N=C/c2ccc(O)cc2)n1,5,.,.,2,6,9
COc1cc(-c2cc3nc(NCc4cccc(Cl)c4)ccn3n2)cc(OC)c1OC,.,21,18,.,65*,42
Cc1cccc(NC(=O)c2ccc(Cl)c(S(=O)(=O)N3CCc4ccccc43)c2)n1,12,31,-6,4,58*,37
N#C[C@H]1[C@H](c2ccc(C#CC3CCCC3)cc2)[C@H](CO)N1S(=O)(=O)c1ccccc1,.,-7,-1,-9,.,.
O=C(C[C@H]1CC[C@@H]2NC[C@@H](O)COC[C@H]2O1)Nc1ccc(-c2ccccc2)cc1,.,-26,-16,-1,.,.
CCS(=O)(=O)N[C@H]1C=C[C@H](CC(=O)NC2Cc3ccccc3C2)O[C@H]1CO,.,6,-8,4,.,.
c1ccc2oc(-c3csc(NCC4CCCO4)n3)cc2c1 (stereo not drawn),-24,-187,18,-28,80*,-10
C/C(=N/NC(=O)c1ccc2nc[nH]c2c1)c1cccs1,52*,-86,-8,.,8,-14
COCc1cc(CN2CCN(Cc3ccsc3)C(CCO)C2)ccc1OC (stereo not drawn),-11,-6,0,2,19,3
C[C@@H]1CN([C@H](C)CO)C(=O)c2cc(NS(=O)(=O)c3cn(C)cn3)ccc2O[C@@H]1CN(C)CC1CC1,.,-4,-13,10,.,.
CCn1cnc2cc(NCc3nc4ccccc4n3Cc3ccccc3)ccc21,-11,.,.,.,81*,80*
O=[N+]([O-])c1ccc(Sc2nc3ccccc3o2)c([N+](=O)[O-])c1,15,.,63*,97*,58*,23
C[C@@H]1CCCCO[C@@H](CN(C)S(=O)(=O)c2ccc(F)cc2)[C@@H](C)CN([C@H](C)CO)C(=O)c2cc(NC(=O)CCC(F)(F)F)ccc2O1,.,-5,1,6,.,.
COc1cc(O)cc(O)c1C(=O)/C=C/c1ccccc1,-3,.,-1,.,78*,4
CC1(C)CC(=O)C(CC2=C(O)CC(C)(C)CC2=O)C(=O)C1,-16,2,.,.,-4,-16
COc1ccc(Nc2nc(NCc3cccs3)nc3ccsc23)cc1OC,.,20,20,-15,54*,32
Cc1noc(C)c1NC(=O)Nc1ccc2c(c1)C(=O)N([C@H](C)CO)C[C@@H](C)[C@H](CN(C)C(=O)Nc1cccc3ccccc13)O2,.,.,-3,15,.,.
